The record followed here is PubChem BioAssay (Tox21).

Assay [1] addresses Progesterone receptor (Homo sapiens) (UniProt P06401). As to the kind of experiment: qHTS assay to identify small molecule agonists of the progesterone receptor (PR) signaling pathway (AID 1346784; calls by dose curve; further: nearly all actives have a fitted effect of over 30% in size; further: potency means the concentration at half of the fitted maximal effect). An outline of the steps:
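Compounds were tested for PR agonism in HEK 293T cells bearing a beta-lactamase gene under UAS control. Treatment lasted 16 hr at 37C; signal came from fluorescence of a FRET substrate.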
For orientation: In qHTS, concentration-response curves come from the screen itself.

Assay [2] has the same target. Kind of assay: qHTS assay to identify small molecule antagonists of the progesterone receptor (PR) signaling pathway (AID 1346795; active means well fitted inhibition curve with a large enough effect in the signal ratio in the repeat runs, not every such curve was filed as active; the % refers to the signal ratio). An outline of the steps: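 In HEK293T cells bearing the PR-UAS-bla reporter, compound effects on promegestone-driven (1 nM) beta-lactamase expression are assessed after 16 hr using a fluorescent FRET substrate incubated 2 hr at room temperature.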

Assay [3] in a line: qHTS assay to identify small molecule antagonists of the progesterone receptor (PR) signaling pathway - cell viability counter screen (AID 1346798). Further: nearly all actives have a fitted effect of over 50% in size. Further: potency means the concentration at half of the fitted maximal effect. On activity change, negative = cytotoxicity: series mostly up to about 92 µM. An outline of the steps: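 Following a 4 hr attachment, PR-UAS-bla HEK293T cells in charcoal-stripped FBS medium were exposed to compounds with R5020 for 16 hr; CellTiter-Glo was added and luminescence read after 30 min at room temperature.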

Assay [4] is described as follows: qHTS assay to identify small molecule agonists of the progesterone receptor (PR) signaling pathway - cell viability counter screen (AID 1346799; calls by dose curve; further: nearly all actives have a fitted effect of over 45% in size; further: potency means the concentration at half of the fitted maximal effect). An outline of the steps: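 Here, 3,000 PR-UAS-bla HEK293T cells per well were treated with compounds for 16 hr after a 6 hr preincubation at 37C and 5% CO2; cell viability is the CellTiter-Glo luminescence signal.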
A short description of assay [5]: qHTS assay to identify small molecule antagonists of the TGF-beta/Smad signaling pathway - cell viability counter screen (AID 1346824). Further: nearly all actives have a fitted effect of over 50% in size. Put shortly: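 Cytotoxicity counter-screen run in the same wells as the beta-lactamase Smad reporter read: CellTiter-Glo luminescence after 30 min at room temperature. HEK 293T SBE-bla cells had 5 hr compound exposure at 37 C with TGF-beta1 (0.25 ng/mL stock).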

A short description of assay [6]: qHTS assay to identify small molecule agonists of the TGF-beta/Smad signaling pathway - cell viability counter screen (AID 1346829). Further: nearly all actives have a fitted effect of over 45% in size. Further: potency means the concentration at half of the fitted maximal effect. On activity change, negative = cytotoxicity: top concentration of the series differs between compounds. An outline of the steps: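 Same-well cytotoxicity: CellTiter-Glo added after the 2 hr room-temperature beta-lactamase substrate step, luminescence measured 30 min later; cells had 5 hr of compound at 37 C.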
The nature of assay [7]: qHTS assay to identify small molecule agonists of the TGF-beta/Smad signaling pathway (AID 1346859; active means well fitted activation curve with a large enough effect in the signal ratio in the repeat runs, not every such curve was filed as active; the % refers to the signal ratio; further: series mostly up to about 77 µM). Put shortly: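 Each well held 4,000 SBE-bla HEK 293T cells incubated overnight before compound addition; 5 hr later the cleavable FRET substrate went on for 2 hr at room temperature, and fluorescence was read at two emissions.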
Assay [8] concerns the target Thyrotropin-releasing hormone receptor (Homo sapiens) (UniProt P34981). As to the kind of experiment: qHTS assay to identify small molecule antagonists of the thyrotropin-releasing hormone receptor (TRHR) signaling pathway (AID 1346877; active means well fitted inhibition curve with a large enough effect in the repeat runs, not every such curve was filed as active; further: potency means the concentration at half of the fitted maximal effect; on activity, negative = inhibition: series mostly up to about 51 µM). An outline of the steps:
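Antagonist mode: after a 5 min room-temperature compound exposure, cells were stimulated with 1 nM (final) TRH. Dye-loaded TRHR-HEK293 cells were used, and calcium-dependent fluorescence was followed for 3 min, with 15-point titrations run in triplicate.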

Assay [9] shares this target. Kind of assay: qHTS assay to identify small molecule agonists of the thyrotropin-releasing hormone receptor (TRHR) signaling pathway (AID 1346891; calls by dose curve; further: potency means the concentration at half of the fitted maximal effect; on activation: series mostly up to about 58 µM). Put shortly: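 Screening of agonists relied on calcium signalling in HEK293 cells expressing human TRHR: dye loading 2 h at 37 °C preceded compound addition and a 3-min fluorescence time course.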
A short description of assay [10]: Human pregnane X receptor (PXR) small molecule agonists, qHTS cell viability counter screen (AID 1346977). Further: nearly all actives have a fitted effect of over 50% in size. Further: potency means the concentration at half of the fitted maximal effect. An outline of the steps: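 Tox21 qHTS format; PXR-Luc HepG2, 2,000/well, charcoal-stripped FBS 5%. Cpd exposure 24hr. Read: CellTiter-Fluor fluorescence, multiplexed with luciferase.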

Where “and” joins values, the source holds several entries; their conditions need not be identical. Identical values can stand only once. Inconclusive results are not listed. More than one record can exist for a structure, and the calls need not agree. Calls of active or inactive are those of the source. Unless noted, the call rests on the fitted dose curve; in most records, active means well fitted curve in the direction sought with a large enough effect in the repeat runs; inconclusive means weak or mixed curves; inactive means no such curve, though single readings can be large; an effect the other way counts as inactive or inconclusive.
On the % scale 0 is the no-effect control and ±100 the full control effect.

Sequence of Thyrotropin-releasing hormone receptor (Homo sapiens) (P34981 whole entry, looked up): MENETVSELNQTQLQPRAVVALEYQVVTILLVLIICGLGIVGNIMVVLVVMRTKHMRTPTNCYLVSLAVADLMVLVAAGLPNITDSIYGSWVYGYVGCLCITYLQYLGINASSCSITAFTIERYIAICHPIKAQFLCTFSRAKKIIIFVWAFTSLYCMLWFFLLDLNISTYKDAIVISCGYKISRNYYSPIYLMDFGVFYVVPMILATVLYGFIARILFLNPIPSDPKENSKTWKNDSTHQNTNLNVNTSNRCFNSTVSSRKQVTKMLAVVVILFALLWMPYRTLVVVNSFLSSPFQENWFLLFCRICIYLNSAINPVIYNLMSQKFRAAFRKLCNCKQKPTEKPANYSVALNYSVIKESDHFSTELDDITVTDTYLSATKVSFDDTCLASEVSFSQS
Sequence of Progesterone receptor (Homo sapiens) (P06401 whole entry, looked up): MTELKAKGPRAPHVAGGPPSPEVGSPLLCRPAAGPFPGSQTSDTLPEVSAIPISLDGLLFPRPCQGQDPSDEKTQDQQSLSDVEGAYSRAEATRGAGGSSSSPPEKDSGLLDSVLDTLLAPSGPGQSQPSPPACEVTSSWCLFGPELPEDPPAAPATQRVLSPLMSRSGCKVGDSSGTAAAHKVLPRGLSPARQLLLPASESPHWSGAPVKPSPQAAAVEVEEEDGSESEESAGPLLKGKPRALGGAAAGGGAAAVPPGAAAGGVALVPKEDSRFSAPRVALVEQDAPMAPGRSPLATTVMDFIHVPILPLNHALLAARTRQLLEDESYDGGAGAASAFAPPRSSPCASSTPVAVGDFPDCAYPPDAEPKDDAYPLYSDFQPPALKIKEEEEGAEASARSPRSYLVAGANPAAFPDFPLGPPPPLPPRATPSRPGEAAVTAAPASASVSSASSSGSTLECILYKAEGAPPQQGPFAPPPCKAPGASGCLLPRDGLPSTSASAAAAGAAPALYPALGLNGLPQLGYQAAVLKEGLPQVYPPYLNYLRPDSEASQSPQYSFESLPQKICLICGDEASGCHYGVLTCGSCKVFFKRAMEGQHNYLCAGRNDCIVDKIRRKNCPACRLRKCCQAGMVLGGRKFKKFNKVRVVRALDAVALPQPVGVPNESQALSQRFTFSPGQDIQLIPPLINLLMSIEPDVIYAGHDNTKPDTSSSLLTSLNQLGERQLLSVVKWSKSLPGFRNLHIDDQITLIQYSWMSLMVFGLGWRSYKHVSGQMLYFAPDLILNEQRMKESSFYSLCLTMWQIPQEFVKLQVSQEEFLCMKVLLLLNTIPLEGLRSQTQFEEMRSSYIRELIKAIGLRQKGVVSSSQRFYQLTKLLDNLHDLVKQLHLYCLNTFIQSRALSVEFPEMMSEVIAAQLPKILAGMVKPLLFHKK

Turning to `CC1COC(=O)O1` (stereo not given), the Potency entry in assay [1], in assay [2], in [3], in assay [4], in [5] and in [6] was “inactive” throughout. Besides, the Potency result in assay [8], in [9] and in [10] was “inactive” each time. In addition, in assay [7], the outcome was inactive.

As for `O=C(O)c1cn(-c2ccc(F)cc2)c2cc(N3CCNCC3)c(F)cc2c1=O`, the Potency entry in [1], in assay [3], in [5], in assay [6] and in [10] was “inactive” in each case. Besides, the activity change, negative = inhibition in assay [2] was 13.8% [at 18.9 µM] (inactive). The activity change, negative = cytotoxicity in assay [4] was 10.6% [at 19 µM] (inactive). The molecule was classed as inactive in [7].

Turning to `CCc1cc(C(C)(C)C)c(O)c(C(C)(C)C)c1`, the Potency result in assay [1], in assay [2], in [3], in assay [4], in [5] and in assay [6] was “inactive” each time. The Potency result in assay [8], in assay [9] and in assay [10] was “inactive” throughout.

Regarding `CCCC(=O)c1ccccc1`, the Potency result in assay [1], in assay [2], in assay [3], in assay [4], in assay [5] and in [6] was “inactive” throughout. The Potency result in assay [8], in assay [9] and in [10] was “inactive” in each case. In assay [7], the molecule was called inactive.

With `COC(=O)c1cccc(C(=O)OC)c1`, the Potency result in assay [1], in assay [2], in assay [3], in [4], in assay [5] and in assay [6] was “inactive” each time. Besides, the Potency result in assay [8], in assay [9] and in [10] was “inactive” each time.

Take `C=CS(=O)(=O)O`: the Potency result in [1], in assay [2], in assay [3], in [4], in assay [5] and in assay [6] was “inactive” each time. Moreover, the Potency entry in assay [8], in assay [9] and in [10] was “inactive” throughout.

For `CC(C)(C)c1cc(C(C)(C)C)c(O)c(C(C)(C)C)c1`, the Potency result in assay [1], in assay [2], in assay [3], in assay [4], in assay [5] and in assay [6] was “inactive” each time. Further, the Potency result in [8], in [9] and in [10] was “inactive” each time. The result in assay [7] was inactive.

As for `CCC[C@H](N[C@@H](C)C(=O)N1[C@H](C(=O)O)C[C@@H]2CCCC[C@@H]21)C(=O)OCC`, the Potency result in assay [1], in [2], in [3], in [4], in [5] and in [6] was “inactive” each time. Further, in assay [10], the Potency entry was “inactive”. The result in assay [7] was inactive.

In the case of `CC(=O)CC(C)=O`, the Potency result in assay [1], in assay [2], in assay [3], in assay [4], in [5] and in [6] was “inactive” throughout. Besides, the Potency result in assay [8], in assay [9] and in assay [10] was “inactive” throughout.

For `CCC(C)(Oc1ccc(C2(c3ccc(OC(C)(CC)C(=O)O)cc3)CCCCC2)cc1)C(=O)O` (stereo not given), the Potency result in [1], in assay [2], in assay [3], in assay [4], in assay [5] and in [6] was “inactive” throughout. In addition, the Potency result in [10] was “inactive”. In assay [7], the call was inactive.

As for `CC(C)(C)NCC(O)COc1ccccc1OCC1CCCO1` (stereo not given), the Potency entry in [1], in [2], in assay [3], in assay [4], in assay [5] and in assay [6] was “inactive” in each case. Besides, the Potency result in assay [8], in assay [9] and in [10] was “inactive” each time.

As to `CC(C)(O)CCC(C)(C)O`, the Potency result in assay [1], in assay [2], in [3], in assay [4], in assay [5] and in assay [6] was “inactive” each time. Besides, the Potency result in [8], in assay [9] and in assay [10] was “inactive” throughout. For the same molecule, the molecule was classed as inactive in assay [7].

On to `CCCNC(C)C(=O)Nc1ccccc1C` (stereo not given), for which the Potency result in assay [1], in assay [2], in assay [3], in assay [4], in [6] and in assay [8] was “inactive” each time. Moreover, the Potency entry in [9] and in assay [10] was “inactive” throughout.

As for `NC(Cc1ccc(Cl)cc1)C(=O)O` (stereo not given), the figures for the activation in assay [1], in assay [7] and in assay [9] were -4.74% [at 0.349 µM] (inactive), 0.242% [at 0.29 µM] (inactive) and 0.0344% [at 0.218 µM] (inactive), respectively. Further, in assay [2], the activity change, negative = inhibition was -0.261% [at 0.348 µM] (inactive). Further, the activity change, negative = cytotoxicity in assay [3] was -9.96% [at 0.348 µM] (inactive); in assay [4], -7.43% [at 0.349 µM] (inactive); in assay [6], -10.5% [at 0.29 µM] (inactive); in [10], 6.84% [at 0.349 µM] (inactive). For the same molecule, the viability change, negative = cytotoxic in [5] was 4.44% [at 0.29 µM] (inactive). For the same molecule, in assay [8], the activity, negative = inhibition is -6.16% [at 0.194 µM] (inactive).

For the molecule `NC12CC3CC(CC(C3)C1)C2`, the Potency entry in assay [1], in [2], in [3], in assay [4], in assay [5] and in assay [6] was “inactive” throughout. In addition, the Potency entry in [10] was “inactive”. Also, in [7], the call was inactive.

Turning to `NC(=Nc1ccccc1)Nc1ccccc1`, the Potency result in [1], in [3], in assay [4], in assay [5] and in assay [6] was “inactive” throughout. For the same molecule, the Potency in assay [8] was 10.1 µM (active) and inactive; in assay [9] it was 7.76 µM (active) and 15.1 µM (active); in [10] it was 4.86 µM (active).

`CCn1cc(C(=O)O)c(=O)c2cc(F)c(N3CCNC(C)C3)c(F)c21` (stereo not given): the Potency entry in assay [1], in assay [3], in assay [4], in [5], in [6] and in [10] was “inactive” in each case.

Regarding `Cc1cc(OCCOCC[N+](C)(C)Cc2ccccc2)ccc1C(C)(C)CC(C)(C)C`, the Potency result in [1], in [8] and in [9] was “inactive” throughout. The Potency in assay [3] is 54.2 µM (active) and 26.6 µM (active); in [4] it was 27.1 µM (active) and 13.3 µM (active); in assay [6], 43.4 µM (active) and 23.9 µM (active); in [10], 54.2 µM (active). In addition, in assay [7], the result was inactive.

Take `CN(C)c1ccc2nc3ccc(=[N+](C)C)cc-3sc2c1`: the Potency entry in [1], in assay [3], in assay [4], in assay [5], in [6] and in assay [8] was “inactive” throughout. Moreover, in assay [9], the Potency entry is “inactive”. Moreover, the molecule was called inactive in assay [7]. In addition, the Potency in assay [10] is 1.86 µM (active) and 9.69 µM (active) and 10.6 µM (active).

`CCN(CC)c1ccc2c(C)cc(=O)oc2c1`: the Potency in [1] is 30.9 µM (active) and 34.4 µM (active). Further, the Potency entry in [3], in assay [4], in [5], in [6], in assay [8] and in assay [9] was “inactive” each time. In assay [10], the Potency result was “inactive”.

In the case of `OCCN1CCNCC1`, the Potency result in assay [1], in [3], in assay [4], in assay [5], in assay [6] and in [8] was “inactive” in each case. Besides, the Potency entry in assay [9] and in assay [10] was “inactive” in each case. In addition, the outcome in assay [7] was inactive.

Turning to `CC(=O)OCC1=C(C(=O)O)N2C(=O)[C@@H](NC(=O)Cc3cccs3)[C@H]2SC1`, the Potency result in [1], in [3], in assay [4], in assay [6], in assay [8] and in assay [9] was “inactive” each time. In addition, the Potency result in [10] is “inactive”.
